A selection: hits, their analogues and other compounds. The true share with any hit is near 2.6%.
KCNH2 3.1 inh: blocks the human KCNH2 3.1 channel isoform; U2OS KCNH2 3.1, thallium flux FluxOr; stronger effect = lower value; activity change, % (tested at about 1.8 µM); 0.95% of 340,000 active; AID 720553;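 active = maximum activity change below -70%; inconclusive = maximum activity change from -70% to -50%; inactive = maximum activity change above -50%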;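 also: thallium influx rate constant from kinetic fluorescence after stimulation buffer; % is scaled to controls: 0 for no effect and ±100 for the full control effect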
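Measured as rate of thallium-driven FluxOr signal in transduced U2OS cells carrying the 3.1 channel, read kinetically for 2 min upon stimulation; values are rate constants scaled to DMSO control wells.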
hERG WT inh: blocks the wildtype human KCNH2 potassium channel | activity change, % at 1.84 µM | U2OS, BacMam KCNH2, thallium flux FluxOr; stronger effect = lower value | AID 720551 | 0.37% of 340,000 active;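 active = maximum activity change below -70%; inconclusive = maximum activity change between -70% and -50%; inactive = maximum activity change above -50%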; also: % is scaled to controls: 0 for no effect and ±100 for the full control effect
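U2OS cells transduced with wild-type KCNH2 virus are loaded with FluxOr dye for 45 min, and thallium flux is measured in kinetic reads before and after stimulation buffer. Rate constants are normalized to DMSO controls.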
TRPV1 potentiator: human TRPV1 potentiation. potentiation, % at 8.33 µM. Q8NER1. TRPV1-expressing cells, Fluo-8 calcium influx, capsaicin EC20 potentiation. 0.02% of 320,000 active; in the data active = potentiation above about 80%; inconclusive = between about 30% and that limit; also: 0% is about no effect
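Fluo-8 calcium influx in TRPV1-expressing cells, kinetic read (ex 480/em 520 nm). Compound added and read 3 min for agonist activity, followed by capsaicin at EC20 final and 2 min further read for enhancement.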
TRPV1 ag: activates the human vanilloid receptor TRPV1. activation, % at 8.33 µM. TRPV1-expressing cells, Fluo-8 calcium influx, agonist mode. 0.19% of 320,000 active. AID 540275; in the data active = activation above about 80%; inconclusive = between about 30% and that limit; also: 0% is about no effect
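TRPV1-expressing cells were cultured overnight at 35.5C and loaded with Fluo-8 calcium dye for 40 to 90 min at room temperature. After a 10 s baseline, compound was added and calcium influx was read kinetically for 3 min (ex 480/em 520 nm).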
ClpP mod: qHTS Assay for Activators of ClpP; 1.9% of 340,000 active; purified B. subtilis ClpP, FRET peptide cleavage, 20 min; AID 651965, 2013; Potency, µM (series often up to 57.5 µM), inactives show top-dose activity change, negative = active; active = well fitted falling curve with a large enough effect; inconclusive = small, poorly fitted or top-dose-only effect; inactive = no such curve, though single readings can be large or run the other way; also: potency is read from the fitted curve at half-maximal effect; the source files actives as falling curves though it sought activators and does not explain the sign; nearly all actives have a fitted effect of over 65% in size
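FRET quenching reversal measured ClpP activation: 10 microg/mL B. subtilis ClpP at pH 8 with the FRET-FV decapeptide, read at 430 nm after 320 nm excitation. The 20-min minus 0-min signal was scaled between DMSO/no-enzyme wells and ADEP (5.8 microM final).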
p53 reactivator: mutant p53 re-activation in reporter cells | Potency, µM (doses to about 92.2 µM), for inactives: top-dose activity change, positive = activation, usual class: activators | H1299 p53-A138V BP100-luciferase reporter, luminescence, 24 h | AID 504706 | 0.063% of 320,000 active; active = well fitted activation curve with a large enough effect; inconclusive = small, poorly fitted or top-dose-only effect; inactive = no such curve, though single readings can be large or run the other way; also: potency is read from the fitted curve at half-maximal effect; % of control where 0% means no effect; nearly all actives have a fitted effect of over 45% in size
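p53-null H1299 cells stably carrying temperature-sensitive p53-A138V and a BP100-luciferase reporter were pinned with compounds (4-point, 1:5 series) and held 24 hrs at 37 deg C. Luminescence was read 10 min after detection reagent.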
* = called active by the depositor; ? = inconclusive; · = not tested or not shown.

SMILES | KCNH2 3.1 inh | hERG WT inh | TRPV1 potentiator | TRPV1 ag | ClpP mod | p53 reactivator
Cc1ccc2cc3cc(C(=O)N4CCN(c5ccc(Cl)cc5)CC4)oc3nc2c1 | · | · | · | · | 1% | ·
CCC(=O)Nc1cccc(-c2cn3ccccc3n2)c1 | 1 | 22 | 2 | 4 | 10µM* | ?
CCc1c(C)nc(N2CCN(c3cccc(OC)c3)CC2)[nH]c1=O | 7 | 0 | -8 | 4 | 0% | ·
COCCn1c(SCC(=O)Nc2ccc(NC(=O)c3ccco3)c(OC)c2)nc2ccccc2c1=O | -6 | 5 | 1 | -2 | -65% | -9%
CCCCNc1c(-c2ccc(-c3ccc(C(C)=O)cc3)c(OC)c2)nc2cc(C)ccn12 | -71* | -15 | · | · | 1% | 2%
O=c1[nH]c(-c2ccccc2)nc2sc(-c3ccccc3)cc12 | -3 | -22 | -3 | 1 | · | 14%
COc1cccc(-c2nc(SCC(=O)NC3CCCC3)c(-c3ccccc3)[nH]2)c1 | · | · | · | · | 32µM* | ·
O=C(Nc1ccc([N+](=O)[O-])cc1)N1CCCCCC1 | 17 | -8 | -20 | 19 | 0% | 19%
O=C(NCCCc1nc2ccccc2n1Cc1ccccc1Cl)c1ccco1 | · | · | · | · | -2% | ·
O=C1NC[C@H](CC2CCCCC2)N(CCC23CC4CC(CC(C4)C2)C3)C1=O | · | · | · | · | -3% | ·
CCOC(=O)Cn1c(=NC(=O)c2sc3ccccc3c2Cl)sc2cc(S(N)(=O)=O)ccc21 | 13 | 2 | 14 | -1 | ? | -3%
COCCn1c(N)c(C#N)c2nc3ccccc3nc21 | 7 | -10 | 0 | -4 | -2% | -6%
c1ccc2c(c1)oc1c(Nc3ccc(CN4CCOCC4)cc3)ncnc12 | -25 | 3 | -8 | 84* | -1% | ?
CCOC(=O)c1sc2ccccc2c1S(=O)(=O)Nc1ccc(OC)c(Cl)c1 | · | · | · | · | 0% | ·
COc1ccc(NS(=O)(=O)c2cccc(C(=O)NCC(c3ccc(OC)cc3)N3CCCC3)c2)cc1 (configuration not stated) | -25 | 28 | 14 | 7 | 28µM* | -4%
Fc1cccc(F)c1/C=C/c1ccc2ccccc2n1 | -20 | 0 | -6 | 16 | -23% | 22µM*
Cc1ccc(NC(=O)CCN2CCC(Cc3ccccc3)CC2)cc1 | -124* | 11 | -4 | 5 | · | ?
CCCCNc1c(-c2ccc(Sc3ccc(OC)cc3)cc2)nc2cc(C)ccn12 | -84* | ? | · | · | 4% | 0%
COc1cc(NS(=O)(=O)c2ccc(NC(=O)c3ccc(C(C)=O)cc3)cc2)nc(OC)n1 | · | · | · | · | -3% | ·
O=C(NCc1ccc2c(c1)OCO2)c1ccc2c(c1)N(Cc1c(F)cccc1Cl)C(=O)c1ccccc1S2 | · | · | 9 | ? | -7% | ·
COCCn1c(N)c(C(=O)Nc2sc3c(c2C(=O)OC)CCCC3)c2nc3ccccc3nc21 | 3 | 3 | · | · | 0% | 16%
O=C(c1cc(-c2ccc(Cl)s2)nc2ccccc12)N1CCCC1 | -16 | 3 | · | · | 32µM* | ·
CCOc1ccccc1-n1nnnc1SCC(=O)NC(=O)NCc1ccco1 | 3 | 1 | 3 | 1 | 2% | 4%
O=C(Nc1ccc2nn(-c3ccccc3)nc2c1)c1ccco1 | 5 | 10 | 7 | -6 | 32µM* | ?
O=C(c1ccco1)N1CCN(S(=O)(=O)c2ccc(S(=O)(=O)NC3CC3)cc2)CC1 | -83* | 11 | 9 | 0 | -8% | 0%
SMILES | KCNH2 3.1 inh | hERG WT inh | TRPV1 potentiator | TRPV1 ag | ClpP mod | p53 reactivator
CC(=O)c1ccc(NC(=O)CCc2c(C)nc3ncnn3c2C)cc1 | 0 | 10 | ? | -3 | 28µM* | 22%
NC(=O)c1ccc(-c2ccc(Br)cc2)o1 | -4 | 3 | -16 | 28 | 28µM* | ?
Cc1ccc(-c2csc3ncnc(Sc4nnnn4-c4ccccc4)c23)cc1 | · | · | · | · | -15% | ·
COc1ccc(C(=O)NCCc2cc3ccc(C)c(C)c3[nH]c2=O)cc1OC | -111* | -11 | -9 | 0 | -15% | -1%
COc1ccc(CC(=O)Nc2c(C(=O)Nc3ccc(F)cc3)oc3ccccc23)cc1OC | · | · | · | · | -20% | ·
CC1(C(=O)O)CCN1C(=O)c1cccc(C(F)(F)F)c1 (configuration not stated) | · | · | · | · | -2% | ·
COc1ccc(C(=O)NC2CCCCCC2)cc1S(=O)(=O)N1CCOCC1 | -2 | -5 | 8 | 1 | 25µM* | -3%
CCOC(=O)Nc1oc2ccccc2c(=O)c1C | 0 | -1 | -1 | 8 | 5µM* | 3%
COc1ccc(S(=O)(=O)N(Cc2ccccc2)c2ccccc2C(=O)Nc2ccccc2C(=O)NCc2ccco2)cc1 | 17 | -14 | 12 | -1 | 22µM* | 1%
COCCNC(=O)c1c(N)n(CCCn2ccnc2)c2nc3ccccc3nc12 | -9 | 1 | 6 | -2 | 16µM* | -3%
Cc1nc(Nc2ccc(S(=O)(=O)N3CCCCC3C)cc2)c2nnn(Cc3ccccc3)c2n1 (configuration not stated) | -19 | -3 | -43 | -1 | 32µM* | -2%
CCc1ccc(NC(=O)C2CCCN(c3nn4cc(-c5ccc(OC)cc5)nc4s3)C2)cc1 (configuration not stated) | · | · | · | · | 1% | ·
COc1ccc(NC(=O)Nc2ccc3c(c2)C(=O)N([C@H](C)CO)C[C@H](C)[C@@H](CN(C)S(=O)(=O)c2ccccc2)O3)cc1 | -97* | 8 | · | · | -1% | -6%
CCOc1ccc(/C=N/NC(=O)c2ccccc2NC(=O)c2ccc(OC)cc2)cc1 | -11 | -10 | 5 | 2 | 28µM* | ?
Cc1cccc(OCCn2c(-c3ccco3)nc3ccccc32)c1 | -4 | 5 | -18 | ? | 25µM* | 3%
Cc1ccc(S(=O)(=O)N2CCOC2CNC(=O)C(=O)NCC(C)C)cc1 (configuration not stated) | -9 | 2 | -7 | -2 | -1% | -2%
Ic1ccc(Nc2nc(NCCN3CCOCC3)nc(N3CCCC3)n2)cc1 | · | · | · | · | -2% | ·
CCOC(CCNC(=O)CCC(=O)Nc1ccc2nc(N3CCN(C)CC3)cc(C)c2c1)OCC | 0 | -1 | 1 | 4 | · | 2%
CCC(C)Sc1nc2c(c(=O)[nH]c(=O)n2C)n1CCc1ccccc1 (configuration not stated) | -3 | -21 | -19 | 27 | 1% | -21%
COc1ccc(C)cc1N(CC(=O)NC1CCCC1)C(=O)Cn1nnc(-c2ccc(C)o2)n1 | -101* | 1 | -2 | 7 | · | -9%
COc1ccc(CNC(=O)CCSc2ccc(F)cc2)cc1OC | 25 | · | -12 | 84* | 2% | 0%

Source: PubChem BioAssay (National Center for Advancing Translational Sciences (NCATS))
